Data on 16 molecules can be found in PubChem BioAssay.

The source made the active and inactive calls.

The target of test [1] is Albumin (Bos taurus) (UniProt P02769). As to the kind of experiment: bovine serum albumin binders on microarray, profiling panel, artefact control for SMM control protein annotation, biochemical, small-molecule microarray, Alexa647 label, 635/667 nm fluorescence (AID 1118).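 Note: score merges 667 nm emission intensity and signal-to-noise per printed compound spot.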 Conditions: BSA-A647 binding, fluorescence 635 nm, higher = more signal.
Chain of Albumin (Bos taurus) (P02769 whole entry, looked up): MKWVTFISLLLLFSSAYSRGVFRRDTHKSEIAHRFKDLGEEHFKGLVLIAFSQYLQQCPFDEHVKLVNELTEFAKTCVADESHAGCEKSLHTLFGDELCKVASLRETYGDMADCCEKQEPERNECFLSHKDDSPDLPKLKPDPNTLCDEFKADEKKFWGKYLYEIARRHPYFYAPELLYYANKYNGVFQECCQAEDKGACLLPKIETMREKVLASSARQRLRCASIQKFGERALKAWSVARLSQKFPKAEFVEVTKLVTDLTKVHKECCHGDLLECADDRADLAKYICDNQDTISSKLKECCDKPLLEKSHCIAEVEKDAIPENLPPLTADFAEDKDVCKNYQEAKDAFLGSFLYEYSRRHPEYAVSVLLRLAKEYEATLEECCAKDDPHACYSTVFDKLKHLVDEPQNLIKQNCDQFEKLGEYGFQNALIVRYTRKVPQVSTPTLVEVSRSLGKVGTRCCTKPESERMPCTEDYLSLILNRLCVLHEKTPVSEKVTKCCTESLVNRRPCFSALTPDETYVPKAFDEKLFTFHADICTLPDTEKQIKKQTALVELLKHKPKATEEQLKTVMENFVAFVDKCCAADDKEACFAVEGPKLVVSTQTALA
A short description of test [2]: small-molecule microarray binders of probe aXIP, primary screen, biochemical, NeuroSMM set, 635/667 nm fluorescence (AID 1119).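 Note: probe is the protein aXip251-270 applied at 1 µg/mL to compound-printed slides; binding of probe to printed compounds measured as 667 nm fluorescence plus signal to noise.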 Conditions: higher = more signal, called active from +8 up or from −8 down.
The nature of test [3]: small-molecule binders of probe aNOTCH3, primary screen, biochemical, small-molecule microarray, 635/667 nm fluorescence (AID 1120).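 Note: probe is a biotin-tagged antibody raised against NOTCH3 rather than NOTCH3 protein; score merges spot fluorescence near 667 nm with spot signal to noise.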 Conditions: higher = more signal.
A short description of test [4]: small-molecule binders of probe aNOTCH2, primary screen, biochemical, small-molecule microarray, 635/667 nm fluorescence (AID 1121).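 Note: score merges feature fluorescence read at 667 nm with its signal to noise.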 Conditions: higher = more signal.
Test [5] has as its target Carbonic anhydrase 2 (Homo sapiens) (UniProt P00918). As to the kind of experiment: CAII small-molecule binders, profiling panel, biochemical, small-molecule microarray, Alexa647-labelled CAII (AID 1122). Conditions: CAII-A647 binding fluorescence, higher = more signal.
Test [6] is described as follows: COS7 lysate on small-molecule microarray, probe aHis, 635 nm (AID 1123).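 Note: z-score combines 667nm fluorescence intensity with signal-to-noise per printed compound spot.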 The note with it: COS7 cell lysate, fluorescence, higher = more signal.
A short description of test [7]: compound binding in COS7 lysate, probe aLAP1, primary screen, cell lysate, small-molecule microarray (AID 1124).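 Note: lysate comes from COS7 cells expressing LAP1 and is applied at 0.3 µg/mL; score merges spot fluorescence near 667 nm with signal-to-noise over triplicate slides.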 The note with it: probe aLAP1, fluorescence, higher = more signal.
In test [8] the test system is Sam68 (KHDRBS1). As to the kind of experiment: Sam68 small-molecule binders, primary screen, biochemical, small-molecule microarray, 635 nm fluorescence (AID 1125).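 Note: score merges 667 nm channel intensity with signal to noise over triplicate slides.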 Conditions: small-molecule microarray binding, higher = more signal.
Test [9] has as its system Chordin-like protein 2 (CHRDL2). As to the kind of experiment: CHRDL2 small-molecule binders, primary screen, biochemical, small-molecule microarray, 635 nm fluorescence (AID 1126).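 Note: printed compound slides probed with Chrdl2 protein at 4 µg/mL for 1 h at 4 C; score merges 667 nm emission intensity with signal to noise over three replicate slides.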 Conditions: small-molecule microarray binding, fluorescence 635 nm; higher = more signal.
For test [10], the target named is Concanavalin-A (Canavalia ensiformis) (UniProt P02866). Description: ConA small-molecule binders, primary screen, artefact control for SMM control protein annotation, biochemical, small-molecule microarray, Alexa647 label, 635 nm (AID 1127).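 Note: z combines 667 nm emission intensity with signal-to-noise across three replicate slides.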 The note with it: ConA-A647 binding fluorescence, higher = more signal.
Chain of Concanavalin-A (Canavalia ensiformis) (P02866 whole entry, looked up): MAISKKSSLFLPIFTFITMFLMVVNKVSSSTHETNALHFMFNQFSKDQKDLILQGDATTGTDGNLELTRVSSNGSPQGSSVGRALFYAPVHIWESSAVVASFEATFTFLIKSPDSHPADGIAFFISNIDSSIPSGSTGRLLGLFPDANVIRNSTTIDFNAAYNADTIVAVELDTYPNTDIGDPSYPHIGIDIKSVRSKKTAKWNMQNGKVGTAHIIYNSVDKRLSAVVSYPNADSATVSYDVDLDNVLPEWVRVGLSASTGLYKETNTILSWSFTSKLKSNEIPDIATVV

As for `CCCNC(=O)OC[C@H]1O[C@H](c2ccccc2)C=C[C@@H]1Oc1ccc(OC)cc1`, the composite z-score in test [1] is 0.16; in [3] it was -0.15; in [4], -0.14; in [5], 0.066; in test [6], 0.232; in test [7], 0.0186. The composite z-score was -0.573 in test [8], 0.062 in test [9] and -0.316 in test [10]. In [2], the composite Z-score is 0.0414 (inactive).

Regarding `O=C1[C@H]2[C@H]3[C@H](O)[C@H](O)CC(=NOCc4ccccc4)[C@@H]3CC[C@H]2C(=O)N1C[C@@H]1CCCO1`, the composite z-score was 0.0904 in [1]; -0.187 in test [3]; -0.0621 in test [4]; -0.026 in [5]; 0.369 in [6]; 0.279 in [7]. For the same molecule, the composite z-score in test [8] is -0.361; in test [9] it was 0.332; in test [10], 0.603. Further, in test [2], the composite Z-score was -0.207 (inactive).

Consider `C#CCCCON=C1[C@H]2CCn3c(=O)n(-c4ccccc4)c(=O)n3[C@H]2[C@H](O)[C@@H]2O[C@H]12`, for which the composite z-score in [1] was 0.37; in test [3], -0.0601; in [4], -0.142; in [5], -0.181; in test [6], -0.169; in test [7], -0.0252. The composite z-score in [8] worked out at 0.131; in [9], 0.609; in [10], 0.184. Also, the composite Z-score in test [2] was -0.377 (inactive).

In the case of `CC(=O)OC[C@H]1OC(ON=CC[C@@H]2C=C[C@H](OC(C)=O)[C@@H](COC(C)=O)O2)[C@H](OC(C)=O)[C@@H](OC(C)=O)[C@@H]1OC(C)=O` (stereo not given in full), the composite z-score in [1] was 0.0478; in [3], 0.144; in [4], -0.14; in test [5], -0.451; in [6], -0.011; in test [7], 0.31. The composite z-score in test [8] is 1.14; in test [9], -0.794; in test [10], 0.215. For the same molecule, the composite Z-score in test [2] is 0.359 (inactive).

Turning to `CC(CCN1CCCCc2nc(C)c(C)cc21)=NO[C@@H](C)c1cn([C@H](CO)Cc2ccccc2)nn1`, the composite z-score is 0.779 in test [1]; 0.0833 in test [3]; -0.14 in [4]; 0.464 in test [5]; -0.01 in test [6]; -0.248 in test [7]. For the same molecule, the figures for the composite z-score in test [8], in test [9] and in [10] were 0.719, 0.953 and 0.249, respectively. Also, the composite Z-score in test [2] is 0.364 (inactive).

`COC(=O)CC=C[C@@H](C)[C@@H](C=NO[C@H](C)c1cn([C@@H]2COC[C@H]2O)nn1)NS(=O)(=O)c1ccc(C)cc1`: the composite z-score is -0.129 in test [1]; 0.0316 in [3]; -0.0108 in [4]; -0.156 in test [5]; 0.0779 in test [6]; 0.219 in test [7]. Moreover, the composite z-score in test [8] is 0.277; in [9], 0.877; in test [10] it was -0.653. Moreover, the composite Z-score in [2] is 0.355 (inactive).

As for `C[C@@H](c1ccccc1)N1C(=O)[C@H]2[C@H]3[C@H](O)[C@H](O)CC(=O)[C@H]3CC[C@H]2C1=O`, the composite z-score in [1] was 0.587; in test [3], -0.367; in test [4] it was -0.226; in test [5], -0.125; in test [6], 0.241; in [7], 0.567. Besides, the composite z-score was found to be 0.626 in [8], 0.747 in test [9] and 0.336 in test [10]. Besides, the composite Z-score in [2] is -0.0023 (inactive).

For the molecule `CC(C)=CCCC(C)=CCON=C1C[C@@H](O)[C@@H](O)[C@@H]2[C@@H]3C(=O)N(c4ccc(F)cc4F)C(=O)[C@@H]3CC[C@H]12`, the composite z-score is 0.477 in test [1]; 0.164 in [3]; -0.0662 in test [4]; 0.514 in test [5]; 1.31 in test [6]; 0.402 in [7]. Also, the composite z-score in [8] stood at 1.24; in test [9] it was 0.812; in test [10], 0.629. Besides, the composite Z-score in test [2] is -0.356 (inactive).

As for `CON=C[C@@H](NS(=O)(=O)c1ccc(C)cc1)[C@H](C)C=CCC(=O)OC`, the composite z-score is -0.625 in test [1]; -0.0173 in [3]; -0.14 in test [4]; -0.374 in test [5]; 0.0154 in test [6]; 0.22 in [7]. Moreover, the results for the composite z-score in test [8], in test [9] and in [10] were -1.35, 1.26 and -0.0082, respectively. The composite Z-score in test [2] is -0.722 (inactive).

Take `C#CCCCON=C1C[C@@H](O)[C@@H](O)[C@@H]2[C@@H]3C(=O)N(c4ccc(F)cc4F)C(=O)[C@@H]3CC[C@@H]12`: the composite z-score is 0.373 in [1]; -0.113 in test [3]; -0.0569 in test [4]; -0.15 in test [5]; -0.366 in [6]; 0.202 in test [7]. Besides, the composite z-score in [8] is 0.428; in test [9] it was 0.217; in test [10], 0.505. In [2], the composite Z-score is -0.302 (inactive).

Regarding `Cc1cc2c(nc1C)CCCCN2CC(C)ON=C1[C@H]2CCn3c(=O)n(-c4ccccc4)c(=O)n3[C@H]2[C@H](O)[C@@H]2O[C@H]12` (stereo not given in full), the composite z-score in test [1] is 0.762; in [3] it was 0.0562; in test [4], -0.117; in test [5], 0.435; in test [6] it was 0.812; in test [7] it was 0.0072. Besides, the composite z-score in [8] is 0.573; in [9], 0.373; in test [10] it was -0.765. Besides, the composite Z-score in test [2] was -0.343 (inactive).

As to `Cc1ccc(S(=O)(=O)NC(CCc2ccccc2)CC(=O)C(C)(C)C)cc1` (stereo not given), the composite z-score in [1] is -0.122; in test [3], 0.0591; in test [4] it was -0.0984; in [5] it was 0.0117; in [6], 0.0881; in test [7] it was -0.113. Also, the composite z-score in test [8] came out at 0.93; in [9] it was 0.686; in [10], 0.87. The composite Z-score in test [2] is 0.6 (inactive).

Regarding `CON=Cc1ccc(C(=O)N2[C@H](c3ccc(C)cc3)[C@@H](C)CC[C@H]2C(=O)OC)cc1`, the composite z-score in test [1] was 0.54; in test [3], 0.0257; in test [4] it was -0.202; in test [5] it was 0.0882; in [6] it was 0.715; in test [7], 0.251. The values for the composite z-score in test [8], in [9] and in [10] were 1.11, 0.262 and 0.669, respectively. The composite Z-score in test [2] was 0.059 (inactive).

With `CCC1=NOC(CCC2CC(OC(=O)NCc3cccc4c3OCO4)CC3(CCCC(COC(=O)NCCc4ccccc4OC)O3)O2)C1` (stereo not given), the composite z-score in test [1] was 0.946; in [3], 0.134; in test [4], -0.122; in test [5], 0.45; in test [6], 1.24; in [7], 0.19. In addition, the figures for the composite z-score in test [8], in [9] and in test [10] were 1.31, -0.14 and 0.722, respectively. Moreover, the composite Z-score in test [2] is 0.632 (inactive).

Turning to `O=C1[C@H]2[C@H]3[C@H](O)[C@H](O)CC(=NOC[C@@H](O)COCc4ccco4)[C@H]3CC[C@H]2C(=O)N1c1ccc(F)cc1F`, the composite z-score was -0.0108 in test [1]; -0.291 in [3]; -0.146 in test [4]; 0.823 in test [5]; -0.823 in test [6]; 0.0839 in [7]. The figures for the composite z-score in test [8], in [9] and in test [10] were -1.25, -0.48 and -1.03, respectively. Besides, the composite Z-score in [2] was -0.214 (inactive).

With `CCOC(=O)[C@H](Cc1ccccc1)NC(=O)CCC1CC(OC(=O)NCc2cccc3ccccc23)CC2(CCCC(COC(=O)NCc3ccccc3)O2)O1` (stereo not given in full), the composite z-score was 0.561 in test [1]; -0.0204 in test [3]; -0.155 in [4]; 0.452 in [5]; 1.06 in test [6]; -0.398 in test [7]. Further, the figures for the composite z-score in test [8], in test [9] and in test [10] were 0.712, 0.0223 and 0.649, respectively. Further, in test [2], the composite Z-score was -0.0662 (inactive).
